# Compound activity from PubChem.
# In the library only some 9.2% were active in any assay of this set; here they are far more common.
# ELG1 genotoxic = inducers of genotoxicity in HEK293T ELG1-luciferase cells; HEK293T ELG1-luciferase reporter, luminescence, 16 h; Potency, µM (highest dose often 46 µM), for the others: at the highest dose activity change, positive = activation, actives largely listed as activators; actives 1.3% (n = 330,000); further: % of control where 0% means no effect; nearly all actives have a fitted effect of over 60% in size
#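 Genotoxic stress is detected as increased luminescence from luciferase-tagged ELG1 in HEK293T cells, measured with ONE-Glo after a 16 hr treatment at 37 °C.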
# ELG1 repair inh = blocks ELG1-dependent DNA repair in HEK293T cells; Potency, µM (top dose mostly 46.1 µM), for inactives: at the highest dose activity change, negative = inhibition, actives largely listed as inhibitors; actives 2.3% (n = 330,000); HEK293T ELG1-luciferase reporter, luminescence, 16 h; DNA damage induced by 5-fluorouridine; further: on the % scale 0 is the no-effect control and ±100 the full control effect; nearly all actives have a fitted effect of over 55% in size
#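 5-Fluorouridine DNA damage + compound/DMSO, 2,000 cells/well, 16 h, 37 °C/5% CO2. ONE-Glo, 30 min RT, luminescence. Readout = decrease in reporter signal.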
# FLuc modulator = firefly luciferase modulation, counter-screen for miR-21 project. AID 588342. actives 6.9% (n = 360,000). purified FLuc, Km substrates, luminescence inhibition. Potency, µM (top dose mostly 57.5 µM), for the others: at the highest dose activity change, negative = inhibition, hits mostly inhibitors. P08659;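 further: plate controls were vehicle for no effect and reference inhibitor for full effect; nearly all actives have a fitted effect of over 55% in size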
# Target sequence (P08659 whole entry, looked up): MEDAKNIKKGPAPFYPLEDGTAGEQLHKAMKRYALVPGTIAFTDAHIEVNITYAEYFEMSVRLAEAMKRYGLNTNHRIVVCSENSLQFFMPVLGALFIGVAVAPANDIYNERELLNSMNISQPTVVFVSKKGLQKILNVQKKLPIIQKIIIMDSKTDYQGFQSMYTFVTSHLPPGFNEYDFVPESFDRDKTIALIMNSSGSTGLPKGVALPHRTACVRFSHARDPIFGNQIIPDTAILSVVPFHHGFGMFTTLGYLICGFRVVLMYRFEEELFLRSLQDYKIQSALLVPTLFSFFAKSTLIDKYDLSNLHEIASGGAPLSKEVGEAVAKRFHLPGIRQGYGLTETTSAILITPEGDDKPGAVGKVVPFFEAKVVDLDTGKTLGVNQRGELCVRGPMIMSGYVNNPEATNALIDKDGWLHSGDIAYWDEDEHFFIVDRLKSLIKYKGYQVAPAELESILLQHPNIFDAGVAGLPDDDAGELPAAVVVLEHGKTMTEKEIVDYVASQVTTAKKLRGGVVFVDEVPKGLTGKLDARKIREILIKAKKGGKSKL
#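 Biochemical qHTS of compounds, final roughly 60 µM downward over six points, against 10 nM purified firefly luciferase using Km concentrations of substrates (10 uM D-luciferin, 10 uM ATP) in Tris acetate pH 7.5 buffer; luminescence output.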
# Rab9 promoter act = activates the Rab9 promoter; Huh7 Rab9 promoter-luciferase reporter, luminescence, 24 h; Potency, µM (top dose mostly 9.22 µM), for inactives: top-dose activation, negative = inhibition, actives largely listed as activators; actives 2.8% (n = 320,000); AID 485297; further: % of control where 0% means no effect; nearly all actives have a fitted effect of over 60% in size
#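 Huh7 cells stably carrying Rab9 promoter–luciferase reporter, plated 1500 cells/well, compound added after 2 h and incubated 24 h at 37 °C; luciferase luminescence then read after 10 min with detection reagent.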
# NPC1 prom act = activates the NPC1 promoter; Huh7 NPC1 promoter luciferase reporter, 24 h; Potency, µM (titrated, usually from 9.22 µM), for the others: top-dose activation, most hits filed as activators; actives 2.4% (n = 320,000); AID 485313; further: % of control where 0% means no effect; nearly all actives have a fitted effect of over 60% in size
#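 Huh7 reporter cells (NPC1 promoter driving luciferase) are dosed with compound for 24 h at 37 °C, 5% CO2; luciferase detection reagent is then added and luminescence measured after 10 min at ambient temperature.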
# SMN2 splice enh = increases expression of the SMN2 splice variant. actives 2.8% (n = 210,000). HEK293 SMN2-luciferase splicing reporter, luminescence, 30-36 h. Potency, µM (titrated, usually from 46.1 µM), for the others: at the highest dose activity change, positive = activation, hits mostly activators; further: % of control where 0% means no effect; nearly all actives have a fitted effect of over 55% in size
#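 HEK293 cells carry an SMN2 minigene-luciferase reporter in which exon 7 inclusion puts luciferase in frame. Cells were seeded at 2000 cells/well, attached for 10-12 hours, then exposed to compounds for 30-36 hours at 37C before ONE-Glo luminescence.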
# The depositor's hits bear a star; u = inconclusive; x = no result shown; [ ] = dose if it differs, or a comment. The call rests on the fitted dose curve; in most records, active means well fitted curve in the direction sought with a large enough effect; inconclusive means small, poorly fitted or top-dose-only effect, or another doubt; inactive means no such curve, though single readings can be large; an effect the other way counts as inactive or inconclusive. Potency means the concentration at half of the fitted maximal effect.
SMILES,ELG1 genotoxic,ELG1 repair inh,FLuc modulator,Rab9 promoter act,NPC1 prom act,SMN2 splice enh
CN(C)CCCN(C(=O)c1ccc(S(=O)(=O)N2CCCCCC2)cc1)c1nc2ccc(F)cc2s1,24%,8.2µM*,6%,10%,7%,x
CC(C)c1ccccc1NS(=O)(=O)c1cccs1,-12%,-4%,-1%,-2%,-32%,x
COc1ccc(OC)c(S(=O)(=O)N(C)CC(=O)Nc2ccc3c(c2)OCO3)c1,4%,-14%,-13%,0%,-1%,5%
O=c1oc(CCO)cc2ccc(-c3ccc4[nH]ccc4c3)cc12,15µM*,u,2.7µM*,0%,u,x
COc1ccc(/C=N\NC(=O)c2cc(O)c(O)c(O)c2)cc1COc1ccc(C(=O)OCC(C)C)cc1,u,u,24µM*,4%,-6%,x
Nc1ncnc(Nc2ccc(F)cc2)n1,-1%,19%,-6%,1%,-5%,19%
O=c1c2ccccc2nc(/C=C/c2ccc(Br)cc2)n1CCCO,-9%,-5%,u,3%,-7%,x
Cc1cnc(C(=O)Nc2nnc(C3CC3)s2)cn1,u,u,-16%,26%,20%,21%
COc1cccc(-c2ccc3ncnc(NCc4cccc(C)c4)c3c2)c1,-10%,16µM*,5%,-1%,-2%,x
CCc1nnc(NC(=O)CS(=O)(=O)Cc2ccccc2)s1,1%,7%,1%,-1%,3%,x
Cc1ccc(CS(=O)(=O)c2cn(CC(=O)N3CCOCC3)c3ccccc23)cc1,3%,u,-7%,16%,8%,x
COc1ccc([N+](=O)[O-])cc1/C=N/Nc1nn[nH]n1,1%,1%,0%,0%,-6%,-22%
COc1ccc2[nH]c(C(=O)O)c(CCN3C(=O)c4cccc([N+](=O)[O-])c4C3=O)c2c1,0%,13%,-10%,2%,-3%,x
COc1ccccc1CN1CC(C(=O)NCc2ccc(SC)cc2)CCC1=O (stereo not drawn),-2%,-10%,-10%,6%,7%,x
CCCC(=O)Nc1ccc(-c2cn3cccnc3n2)cc1,13%,u,17µM*,u,28%,x
FC(F)Sc1ccc(Nc2ncnc3nc[nH]c23)cc1,18%,u,u,u,u,11µM*
O=C(NCc1cccs1)c1ccc(Cn2c(SCc3ccccc3)nc3cccnc32)cc1,x,x,6.7µM*,x,x,x
c1ccc(CSc2nnc(Cc3ccccc3)o2)cc1,u,u,24µM*,u,19%,u
CCC(C)c1ccccc1NC(=O)COC(=O)c1ccc(N2CCCC2)c([N+](=O)[O-])c1 (stereo not drawn),-4%,-25%,0%,-6%,1%,-2%
Cc1ccc(NC(=O)Nc2ccc(C(=O)N3CCOCC3)cc2)cc1,-7%,-1%,0%,-3%,3%,3%
O=C(Nc1nnc(C2CC2)s1)c1cc2c(s1)CCCCCC2,14%,u,7%,9%,23%,u
O=C1Nc2cc(C(=O)N3CCN(c4ccccn4)CC3)ccc2S/C1=C\c1ccccc1,-3%,18µM*,-24%,-4%,0%,x
CC(=O)c1sc(NC(=O)c2ccccc2F)nc1C,2.9µM*,u,4.8µM*,0.45µM*,1.4µM*,3.2µM*
O=C(/C=C/c1ccco1)Nc1cccc(C(=O)Nc2ccccc2C(=O)O)c1,-6%,1%,21µM*,1%,-3%,x
CCCCOc1ccc(Cc2cnc(N)nc2N)cc1,-6%,-15%,-6%,2%,14%,x
SMILES,ELG1 genotoxic,ELG1 repair inh,FLuc modulator,Rab9 promoter act,NPC1 prom act,SMN2 splice enh
COc1ccc(-c2nc3ccc(N4CCN(C)CC4)cc3c(=O)[nH]2)cc1,u,9%,15µM*,28%,22%,49%
COc1ccc(/C=N/NC(=O)c2nonc2N)cc1OC,7%,24%,u,-4%,-4%,x
Cc1cccc(N2CCN(S(=O)(=O)c3cc(C(=O)Nc4ccccc4Cl)ccc3F)CC2)c1C,x,x,-1%,x,x,x
COC(=O)[C@@]1(Cc2ccccc2)[C@@H]2[C@@H](CC(=O)[C@H]2CC(=O)C(=O)N(C)C)CN1C(=O)c1ccccc1,x,x,x,x,x,-5%
O=C(O)CCC(=O)NCc1cn(-c2ccccc2)nc1-c1cccc(Br)c1,3%,6%,u,-3%,-1%,-20%
COc1cccc(-c2cc(C(=O)N3C(C)CCCC3C)no2)c1 (stereo not drawn),7.1µM*,u,11µM*,3.2µM*,5µM*,14µM*
CCCS(=O)(=O)N1CCN(Cc2c[nH]c3ccccc23)CC1,-2%,0%,1%,0%,-3%,4%
C(=N\Nc1nncc2ccccc12)/c1ccccn1,0.37µM*,u,1.7µM*,u,u,x
Nc1ccc2nn(-c3ccccc3)nc2c1,u,u,3.8µM*,1.6µM*,1.6µM*,x
Cc1[nH]c2ccccc2c1/C=N/Nc1ccccn1,0%,2%,24µM*,14%,-7%,2%
O=C(Nc1cccc(-c2nc3cc(Cl)ccc3o2)c1)C1CCCO1 (stereo not drawn),6%,u,-8%[2.3 µM],16%,9%,25µM*
O=c1oc(CCCO)cc2ccc(/C=C/c3cccc([N+](=O)[O-])c3)cc12,4.1µM*,u,u,-6%,4µM*,x
COc1ccc(C(C(=O)NC2CCCCC2)N(C(=O)c2sc(C)nc2C)c2ccc(C(C)=O)cc2)cc1 (stereo not drawn),0%,-7%,-2%,-3%,2%,4%
COc1cccc(-c2cc(C(F)(F)F)n3nc(C(=O)N4CCCCC4c4cccnc4)cc3n2)c1 (stereo not drawn),-13%,21µM*,15µM*,-10%,-8%,-49%
O=C(NC(=S)Nc1ccccc1O)c1ccccc1Cl,u,u,24µM*,3.2µM*,u,13µM*
CCCc1cc(=O)n2c([nH]c3ccccc32)c1C#N,1%,u,6.7µM*,u,20%,-3%
Cc1ccc(C)c(S(=O)(=O)N2CCCCC2CCNC(=O)C(=O)NCCc2ccco2)c1 (stereo not drawn),-4%,u,3%,-2%,-1%,x
COc1ccccc1C(=O)CSc1nccn1C,9%,u,u,27%,23%,x
O=C1OC(COc2ccc(Br)cc2)CN1c1ccccc1 (stereo not drawn),3%,0%,1%,-4%,-3%,x
COc1cccc(NC(=O)CN(C)CC(=O)Nc2ccc3c(c2)OCO3)c1,0%,-7%,x,x,x,x
CCCn1c(SC2C(=O)CC(C)(C)CC2=O)nc2c1c(=O)n(C)c(=O)n2C,2%,22%,1%,7%,-8%,-8%
Cc1ccc(NC(=O)/C=C/c2ccc(C)o2)c(C)c1,x,x,u,x,x,8%
N#CCSc1ccccc1NC(=O)COc1ccc(-c2nnco2)cc1,-4%,u,-17%,-1%,-3%,x
